Bioassay records: PubChem, several laboratories
A selection: hits, their analogues and other compounds. The true share with any hit is near 3.5%.
UGM FP inh: M. tuberculosis UGM enzyme inhibitors, primary screen, biochemical, fluorescence polarization, single point; 0.06% of 320,000 active; purified UGM, fluorescence polarization probe displacement; inhibition, % at 10 µM; UDP-galactopyranose mutase (Mycobacterium tuberculosis (strain ATCC 25618 / H37Rv)), …; in the data active = inhibition above about 10%, passing the limit was not always enough
Rv3671c inh: Rv3671c serine protease inhibitors, primary screen, biochemical, fluorescence polarization, M. tuberculosis H37Rv; inhibition, % at 5.96 µM; 0.048% of 320,000 active; P9WHR9; AID 2606, 2010; in the data active = inhibition above about 38%;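 also: extracellular domain of Rv3671c used as enzyme; 0% = enzyme with DMSO and 100% = no enzyme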
Mtb FBA inh: Mtb FBA enzyme inhibitors, primary screen, biochemical, fluorescence, strain H37Rv; Fructose-bisphosphate aldolase (Mycobacterium tuberculosis (strain ATCC 25618 / H37Rv)), …; purified M. tuberculosis FBA, fluorescence read-out; inhibition, % at 1 µM; 2.3% of 360,000 active;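 also: 0% = vehicle and 100% = reference inhibitor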
Target sequence (P9WQA3 whole entry, looked up): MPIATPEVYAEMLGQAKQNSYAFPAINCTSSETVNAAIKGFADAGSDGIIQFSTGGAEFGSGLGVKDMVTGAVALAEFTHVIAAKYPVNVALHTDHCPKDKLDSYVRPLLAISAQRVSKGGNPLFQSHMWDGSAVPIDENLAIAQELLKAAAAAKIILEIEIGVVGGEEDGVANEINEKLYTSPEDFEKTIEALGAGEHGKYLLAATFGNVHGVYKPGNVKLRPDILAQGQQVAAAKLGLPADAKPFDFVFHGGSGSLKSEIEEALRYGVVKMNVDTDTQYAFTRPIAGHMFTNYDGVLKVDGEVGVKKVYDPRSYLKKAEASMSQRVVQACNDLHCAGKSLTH
GDH-TPI counter-1: GDH-TPI coupling enzyme inhibitors, primary screen, artefact control for M. tuberculosis FBA inhibitor project, biochemical, absorbance, full deck. 1.2% of 360,000 active. AID 588335, 2011. inhibition, % at 4.8 µM. GDH-TPI coupled enzyme counterscreen, NADH absorbance; in the data active = inhibition above about 30%;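 also: 0% = DMSO wells and 100% = wells lacking the enzyme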
FadD28 FP inh: inhibitors of FadD28 bisubstrate probe binding, primary screen, biochemical, fluorescence polarization, single point; Mycobacterium tuberculosis FadD28 fatty-acid-AMP ligase; inhibition, % at 12.5 µM; 0.22% of 360,000 active; in the data active = inhibition above about 8.5%, passing the limit was not always enough
Mtb hypoxia inh: PubChem AID 1159583 | M. tuberculosis hypoxia-regulated fluorescent reporter, fluorescence | 0.1% of 300,000 active | fluorescence inhibition, % (concentration not given with the values); in the data active = fluorescence inhibition mostly above about 23%, no sharp cut-off; inactive = mostly below about 17%
Mtb FBA confirm: M. tuberculosis aldolase blockers, biochemical, fluorescence, strain H37Rv, confirmation. AID 651616, 2012. 78% of 5,600 active. inhibition, % at 1 µM. purified M. tuberculosis FBA, fluorescence read-out. shares compounds with Mtb FBA inh;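 also: 0% = vehicle wells and 100% = reference inhibitor wells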
GDH-TPI counter-2: GDH-TPI coupling enzyme inhibitors, artefact control for M. tuberculosis FBA inhibitor project, biochemical, fluorescence, high throughput; shares compounds with Mtb FBA inh; GDH-TPI coupled enzyme counterscreen; inhibition, % at 1 µM; 81% of 5,600 active; AID 652141, 2013; in the data active = inhibition above about 10%
GDH-TPI dose: GDH-TPI coupling enzyme inhibitors, dose response, artefact control for M. tuberculosis FBA inhibitor project, biochemical, fluorescence, IC50; IC50, µM; shares compounds with Mtb FBA inh; GDH-TPI coupled enzyme assay, artifact counterscreen; AID 652145, 2013; 79% of 170 active; call rule not given here
Starred values were filed as active, the others as inactive. Rule as the data show it, unless noted: active = inhibition above about 27%; inactive = the rest.

Results for COc1ccc(NC(=O)CN(C)C(=O)c2cc(-c3ccco3)nc3ccccc23)cc1 ?
UGM FP inh: -1; Rv3671c inh: 10; Mtb FBA inh: 45*; GDH-TPI counter-1: 14; FadD28 FP inh: -1; Mtb hypoxia inh: 3; Mtb FBA confirm: active; GDH-TPI counter-2: active

How did CCOC(=O)Cn1c(-c2ccc(Cl)nc2)nc2ccccc21 do in these assays?
UGM FP inh: 0; Rv3671c inh: -5; Mtb FBA inh: 43*; GDH-TPI counter-1: 11; FadD28 FP inh: 0; Mtb hypoxia inh: -3; Mtb FBA confirm: 122*; GDH-TPI counter-2: 106*

What do the screens show for `Nc1nc(N)c2cc(Sc3cccc(C(F)(F)F)c3)ccc2n1`?
Mtb FBA inh: 52*; GDH-TPI counter-1: 7; FadD28 FP inh: -15; Mtb FBA confirm: active; GDH-TPI counter-2: 177*

What do the screens show for `Cc1nn(-c2ccccc2)c2nc(-c3ccncc3)cc(C(=O)NCc3ccco3)c12`?
UGM FP inh: 1; Rv3671c inh: -9; Mtb FBA inh: -2; GDH-TPI counter-1: 5; FadD28 FP inh: -2; Mtb hypoxia inh: 1

How did O=C(CCCCO)CCCCCCCCC1NC(CO)C(O)C1OC1OC(CO)C(O)C(O)C1O (configuration not stated) do in these assays?
Mtb hypoxia inh: 8

How did O=C(O)CCc1nn2c3ccccc3n(Cc3ccccc3F)c2nc1=O do in these assays?
UGM FP inh: 0; Rv3671c inh: 1; Mtb FBA inh: 37*; GDH-TPI counter-1: 5; FadD28 FP inh: 0; Mtb hypoxia inh: -5; Mtb FBA confirm: 110*; GDH-TPI counter-2: 87*

How did NS(=O)(=O)c1ccc(CCNC(=O)c2ccc3c(c2)N(Cc2ccccc2)CCS3)cc1 do in these assays?
UGM FP inh: 3; Rv3671c inh: -5; Mtb FBA inh: 68*; GDH-TPI counter-1: 10; FadD28 FP inh: 1; Mtb hypoxia inh: -10; Mtb FBA confirm: 2; GDH-TPI counter-2: -4

Results for COc1ccc(/C=N/NC(=O)c2nc(Cl)c(Cl)c(N)c2Cl)cc1COc1ccc(F)cc1F ?
UGM FP inh: -3; Rv3671c inh: -67; Mtb FBA inh: 29*; GDH-TPI counter-1: 24; FadD28 FP inh: -4; Mtb FBA confirm: 4; GDH-TPI counter-2: -2

What do the screens show for `CCCC(=NNC(=O)c1ccccc1C)c1ccccc1`?
Mtb hypoxia inh: -1

Results for O=C(Nc1ccc(Br)c2ccccc12)c1ccc2ccccc2c1O ?
UGM FP inh: -1; Rv3671c inh: 7; Mtb FBA inh: 31*; GDH-TPI counter-1: 12; FadD28 FP inh: -3; Mtb FBA confirm: -34; GDH-TPI counter-2: -29

Results for COc1cc(C=NNC(=O)c2cccc([N+](=O)[O-])c2)cc(OC)c1O ?
Mtb hypoxia inh: -3

What do the screens show for `CC1(C)Oc2ccc3ccc(=O)oc3c2[C@@H](O)[C@H]1O`?
UGM FP inh: 1; Rv3671c inh: 5; Mtb FBA inh: 69*; GDH-TPI counter-1: 17; FadD28 FP inh: 1; Mtb hypoxia inh: 4; Mtb FBA confirm: 64*; GDH-TPI counter-2: 66*

What do the screens show for `OCC[n+]1ccc(C=Cc2c[nH]c3ccccc23)cc1`?
Mtb hypoxia inh: 0

How did O=C(Cc1ccc(Cl)cc1)NN=Cc1ccccc1 do in these assays?
Mtb hypoxia inh: -7

How did O=C(CSc1nc2ccccc2o1)c1cc2ccccc2oc1=O do in these assays?
UGM FP inh: 0; Rv3671c inh: 2; Mtb FBA inh: 55*; GDH-TPI counter-1: 12; FadD28 FP inh: -3; Mtb FBA confirm: 11; GDH-TPI counter-2: 2; GDH-TPI dose: >10

How did CCOC(=O)C1C2COc3cc(OC)ccc3C2N2C(=O)CN(Cc3ccccc3)C(=O)[C@@]12C (some centres not stated) do in these assays?
Mtb hypoxia inh: 2

How did S=C(NC1CCCC1)N1CCN(C/C=C/c2ccccc2)CC1 do in these assays?
UGM FP inh: -1; Rv3671c inh: -5; Mtb FBA inh: 3; GDH-TPI counter-1: 9; FadD28 FP inh: 1; Mtb hypoxia inh: 9

How did O=C(O)CCN1C(=O)c2ccc(NC(=O)C(c3ccccc3)c3ccccc3)cc2C1=O do in these assays?
UGM FP inh: -1; Rv3671c inh: 8; Mtb FBA inh: 36*; GDH-TPI counter-1: 10; FadD28 FP inh: -2; Mtb hypoxia inh: 11; Mtb FBA confirm: -4; GDH-TPI counter-2: -6

What do the screens show for `COc1ccc(OC)c(S(=O)(=O)Nc2ccc3c(c2)n(C)c(=O)n3C)c1`?
UGM FP inh: 1; Rv3671c inh: -2; Mtb FBA inh: 62*; GDH-TPI counter-1: 2; FadD28 FP inh: 0; Mtb hypoxia inh: 0; Mtb FBA confirm: 140*; GDH-TPI counter-2: 93*

What do the screens show for `CCOc1cc(C2Nc3ccccc3C(=O)N2c2ccccc2)ccc1O` (configuration not stated)?
UGM FP inh: -1; Rv3671c inh: -6; Mtb FBA inh: 10; GDH-TPI counter-1: 25; FadD28 FP inh: -1; Mtb hypoxia inh: 0

How did CC(=NNc1ccc(F)cc1)c1ccncc1 do in these assays?
Mtb hypoxia inh: 3

What do the screens show for `CCN(CCC#N)c1ccc(N2C(=O)CCCC2=O)cc1[N+](=O)[O-]`?
UGM FP inh: 5; Rv3671c inh: 4; Mtb FBA inh: 0; GDH-TPI counter-1: 3; FadD28 FP inh: 0; Mtb hypoxia inh: 0

What do the screens show for `CCOC(=O)COc1nc(-c2ccc(Cl)cc2)cc(-c2ccco2)c1C#N`?
UGM FP inh: -3; Rv3671c inh: 0; Mtb FBA inh: -1; GDH-TPI counter-1: -2; FadD28 FP inh: -4
